# Measured values: ChEMBL document CHEMBL1961873, “Compounds: GSK PKIS; Assays: Nanosyn kinase panel” (2012)
# Columns and labels:
# [1] = target: T1, Ephrin type-B receptor 2 (Homo sapiens) (UniProt P29323); settings: at 1 µM
# T1 sequence (whole entry): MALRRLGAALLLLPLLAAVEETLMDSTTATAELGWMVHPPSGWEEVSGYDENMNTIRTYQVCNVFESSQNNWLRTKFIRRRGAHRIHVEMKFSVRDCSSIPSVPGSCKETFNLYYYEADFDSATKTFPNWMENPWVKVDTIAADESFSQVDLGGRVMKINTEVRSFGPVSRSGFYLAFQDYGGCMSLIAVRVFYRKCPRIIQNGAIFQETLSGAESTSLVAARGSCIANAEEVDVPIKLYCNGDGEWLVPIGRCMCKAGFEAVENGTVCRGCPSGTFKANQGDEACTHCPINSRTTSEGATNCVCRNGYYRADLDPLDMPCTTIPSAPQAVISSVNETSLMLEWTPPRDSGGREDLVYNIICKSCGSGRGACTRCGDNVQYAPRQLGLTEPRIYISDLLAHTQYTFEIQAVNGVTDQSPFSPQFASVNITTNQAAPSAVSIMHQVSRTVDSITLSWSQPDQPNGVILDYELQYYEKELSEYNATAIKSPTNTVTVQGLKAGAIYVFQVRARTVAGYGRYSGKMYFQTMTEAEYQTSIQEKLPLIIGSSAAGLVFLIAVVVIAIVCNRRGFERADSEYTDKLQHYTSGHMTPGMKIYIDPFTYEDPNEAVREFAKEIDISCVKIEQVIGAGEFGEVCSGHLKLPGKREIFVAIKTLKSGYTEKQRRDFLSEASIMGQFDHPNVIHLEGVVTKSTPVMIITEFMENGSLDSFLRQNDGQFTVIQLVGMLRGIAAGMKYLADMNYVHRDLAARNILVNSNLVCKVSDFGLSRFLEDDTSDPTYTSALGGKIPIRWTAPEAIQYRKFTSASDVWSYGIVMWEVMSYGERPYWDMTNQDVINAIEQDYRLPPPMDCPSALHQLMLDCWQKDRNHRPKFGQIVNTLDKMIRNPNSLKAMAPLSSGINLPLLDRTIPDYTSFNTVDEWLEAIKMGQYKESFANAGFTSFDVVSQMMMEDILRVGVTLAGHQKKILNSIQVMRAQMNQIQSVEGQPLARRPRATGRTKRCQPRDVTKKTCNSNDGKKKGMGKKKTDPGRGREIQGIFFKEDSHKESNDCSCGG
# [2] = target: T2, Ephrin type-B receptor 3 (Homo sapiens) (UniProt P54753); settings: at 0.1 µM
# T2 sequence (whole entry): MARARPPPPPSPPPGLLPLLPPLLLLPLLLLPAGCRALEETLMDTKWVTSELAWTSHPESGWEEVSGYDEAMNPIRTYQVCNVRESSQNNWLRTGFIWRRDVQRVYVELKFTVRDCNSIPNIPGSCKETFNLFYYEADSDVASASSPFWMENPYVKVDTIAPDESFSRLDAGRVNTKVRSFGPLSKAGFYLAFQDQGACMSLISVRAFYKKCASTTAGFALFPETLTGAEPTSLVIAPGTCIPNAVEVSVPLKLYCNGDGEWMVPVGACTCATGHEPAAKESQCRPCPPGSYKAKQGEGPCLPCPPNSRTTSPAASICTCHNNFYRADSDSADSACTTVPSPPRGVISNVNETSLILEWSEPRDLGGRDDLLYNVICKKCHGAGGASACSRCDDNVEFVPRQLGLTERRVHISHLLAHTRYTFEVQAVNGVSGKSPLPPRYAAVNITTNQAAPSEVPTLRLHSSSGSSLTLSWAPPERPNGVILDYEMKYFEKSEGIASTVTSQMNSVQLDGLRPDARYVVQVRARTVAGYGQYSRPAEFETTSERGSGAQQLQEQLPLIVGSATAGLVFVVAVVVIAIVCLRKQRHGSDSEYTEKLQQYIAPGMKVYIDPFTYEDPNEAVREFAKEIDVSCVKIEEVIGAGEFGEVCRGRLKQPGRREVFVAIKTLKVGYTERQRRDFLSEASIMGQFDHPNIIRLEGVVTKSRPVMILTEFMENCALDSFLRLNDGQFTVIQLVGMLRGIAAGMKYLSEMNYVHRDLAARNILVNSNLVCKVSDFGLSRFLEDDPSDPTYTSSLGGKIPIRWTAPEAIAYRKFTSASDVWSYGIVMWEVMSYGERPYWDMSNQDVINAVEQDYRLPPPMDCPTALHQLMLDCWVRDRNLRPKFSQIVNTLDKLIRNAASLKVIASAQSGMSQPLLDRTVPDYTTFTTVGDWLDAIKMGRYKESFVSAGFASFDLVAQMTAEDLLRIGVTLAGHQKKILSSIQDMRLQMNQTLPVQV
# [3] = target: T2, Ephrin type-B receptor 3 (Homo sapiens); settings: at 1 µM
# [4] = target: T3, Ephrin type-B receptor 4 (Homo sapiens) (UniProt P54760); settings: at 0.1 µM
# T3 sequence (whole entry): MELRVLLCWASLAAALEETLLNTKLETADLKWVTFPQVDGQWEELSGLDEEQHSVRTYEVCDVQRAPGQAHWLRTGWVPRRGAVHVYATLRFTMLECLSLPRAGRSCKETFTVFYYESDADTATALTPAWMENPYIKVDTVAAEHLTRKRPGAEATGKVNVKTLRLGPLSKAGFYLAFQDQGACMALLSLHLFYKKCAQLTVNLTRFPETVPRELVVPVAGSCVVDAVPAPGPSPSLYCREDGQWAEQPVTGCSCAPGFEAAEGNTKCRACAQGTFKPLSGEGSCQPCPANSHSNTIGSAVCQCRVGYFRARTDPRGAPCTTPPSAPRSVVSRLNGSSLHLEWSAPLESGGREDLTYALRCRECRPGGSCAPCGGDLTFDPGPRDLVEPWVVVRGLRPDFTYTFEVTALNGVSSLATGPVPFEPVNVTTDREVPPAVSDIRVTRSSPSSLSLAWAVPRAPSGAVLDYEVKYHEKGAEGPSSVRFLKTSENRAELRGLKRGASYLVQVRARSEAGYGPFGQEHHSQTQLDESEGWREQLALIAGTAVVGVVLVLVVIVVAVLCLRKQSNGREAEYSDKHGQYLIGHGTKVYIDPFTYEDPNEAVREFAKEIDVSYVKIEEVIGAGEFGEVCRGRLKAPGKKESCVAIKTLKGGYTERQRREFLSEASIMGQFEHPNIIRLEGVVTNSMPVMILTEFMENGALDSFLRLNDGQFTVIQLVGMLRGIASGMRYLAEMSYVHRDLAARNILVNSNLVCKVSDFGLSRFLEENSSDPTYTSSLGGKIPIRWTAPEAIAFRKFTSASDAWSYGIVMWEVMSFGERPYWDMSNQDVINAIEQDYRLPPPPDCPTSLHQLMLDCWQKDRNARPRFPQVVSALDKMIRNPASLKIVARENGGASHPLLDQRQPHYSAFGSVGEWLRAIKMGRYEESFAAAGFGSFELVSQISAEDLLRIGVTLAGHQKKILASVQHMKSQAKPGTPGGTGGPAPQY
# [5] = target: T3, Ephrin type-B receptor 4 (Homo sapiens); settings: at 1 µM
# [6] = target: Receptor tyrosine-protein kinase erbB-2 (Homo sapiens) (UniProt P04626); settings: at 0.1 µM
# [7] = target: Receptor tyrosine-protein kinase erbB-2 (Homo sapiens) (UniProt P04626); settings: at 1 µM
# [8] = target: Receptor tyrosine-protein kinase erbB-4 (Homo sapiens) (UniProt Q15303); settings: at 0.1 µM
# Sequence of Receptor tyrosine-protein kinase erbB-4 (Homo sapiens) (Q15303 whole entry): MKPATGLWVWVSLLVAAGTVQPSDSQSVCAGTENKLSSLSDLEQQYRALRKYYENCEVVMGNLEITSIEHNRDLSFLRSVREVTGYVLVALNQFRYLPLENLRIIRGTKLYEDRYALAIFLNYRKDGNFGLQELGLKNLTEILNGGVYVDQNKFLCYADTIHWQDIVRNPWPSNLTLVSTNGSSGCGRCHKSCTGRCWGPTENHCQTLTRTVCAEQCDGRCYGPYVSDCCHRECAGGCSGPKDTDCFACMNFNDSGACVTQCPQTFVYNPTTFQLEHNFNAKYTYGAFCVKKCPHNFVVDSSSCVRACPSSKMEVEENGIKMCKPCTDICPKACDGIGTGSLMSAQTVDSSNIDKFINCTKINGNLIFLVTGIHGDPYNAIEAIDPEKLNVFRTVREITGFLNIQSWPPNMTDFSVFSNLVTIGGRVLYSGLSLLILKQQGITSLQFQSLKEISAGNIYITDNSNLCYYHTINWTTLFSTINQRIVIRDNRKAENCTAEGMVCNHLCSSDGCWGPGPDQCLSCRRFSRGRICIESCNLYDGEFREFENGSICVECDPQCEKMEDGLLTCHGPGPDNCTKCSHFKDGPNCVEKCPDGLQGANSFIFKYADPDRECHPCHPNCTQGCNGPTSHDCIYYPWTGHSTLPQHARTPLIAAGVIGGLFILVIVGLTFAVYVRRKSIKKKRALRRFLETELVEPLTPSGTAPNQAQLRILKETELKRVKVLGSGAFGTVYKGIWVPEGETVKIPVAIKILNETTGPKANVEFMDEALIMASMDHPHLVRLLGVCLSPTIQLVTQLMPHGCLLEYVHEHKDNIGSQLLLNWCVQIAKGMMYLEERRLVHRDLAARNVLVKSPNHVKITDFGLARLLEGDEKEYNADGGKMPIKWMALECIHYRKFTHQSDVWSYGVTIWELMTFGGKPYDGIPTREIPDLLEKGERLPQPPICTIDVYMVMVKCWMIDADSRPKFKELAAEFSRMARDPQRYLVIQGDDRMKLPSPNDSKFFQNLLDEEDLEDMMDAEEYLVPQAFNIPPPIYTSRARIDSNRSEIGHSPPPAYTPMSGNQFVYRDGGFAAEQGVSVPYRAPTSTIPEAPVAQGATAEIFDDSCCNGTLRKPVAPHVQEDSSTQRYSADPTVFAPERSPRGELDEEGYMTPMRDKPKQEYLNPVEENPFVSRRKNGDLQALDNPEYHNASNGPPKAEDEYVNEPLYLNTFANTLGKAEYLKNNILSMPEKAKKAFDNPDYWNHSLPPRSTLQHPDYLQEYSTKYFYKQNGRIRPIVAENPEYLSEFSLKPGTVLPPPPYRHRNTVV
# [9] = target: Receptor tyrosine-protein kinase erbB-4 (Homo sapiens) (UniProt Q15303); settings: at 1 µM
# [10] = target: Tyrosine-protein kinase Fer (Homo sapiens) (UniProt P16591); settings: at 0.1 µM
# Sequence of Tyrosine-protein kinase Fer (Homo sapiens) (P16591 whole entry, looked up): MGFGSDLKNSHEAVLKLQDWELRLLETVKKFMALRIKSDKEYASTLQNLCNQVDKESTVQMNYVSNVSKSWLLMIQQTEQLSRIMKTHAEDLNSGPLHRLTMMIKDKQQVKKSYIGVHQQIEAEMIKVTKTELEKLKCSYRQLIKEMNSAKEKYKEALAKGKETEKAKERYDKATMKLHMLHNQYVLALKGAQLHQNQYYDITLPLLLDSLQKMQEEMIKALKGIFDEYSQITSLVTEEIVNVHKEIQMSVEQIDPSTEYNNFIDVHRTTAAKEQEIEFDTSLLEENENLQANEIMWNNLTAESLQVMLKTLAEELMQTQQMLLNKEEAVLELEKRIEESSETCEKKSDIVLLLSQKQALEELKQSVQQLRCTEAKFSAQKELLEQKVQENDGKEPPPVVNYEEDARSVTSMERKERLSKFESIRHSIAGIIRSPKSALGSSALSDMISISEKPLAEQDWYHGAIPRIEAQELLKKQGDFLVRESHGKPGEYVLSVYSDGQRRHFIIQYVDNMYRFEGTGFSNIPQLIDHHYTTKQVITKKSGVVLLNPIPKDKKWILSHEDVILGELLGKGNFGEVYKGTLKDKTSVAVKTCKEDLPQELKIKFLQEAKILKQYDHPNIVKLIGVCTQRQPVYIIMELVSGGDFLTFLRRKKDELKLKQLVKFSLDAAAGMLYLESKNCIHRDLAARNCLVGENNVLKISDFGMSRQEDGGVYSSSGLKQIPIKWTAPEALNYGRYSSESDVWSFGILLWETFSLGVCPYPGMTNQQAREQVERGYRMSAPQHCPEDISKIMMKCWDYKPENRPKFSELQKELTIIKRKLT
# [11] = target: Tyrosine-protein kinase Fer (Homo sapiens) (UniProt P16591); settings: at 1 µM
# [12] = target: Tyrosine-protein kinase Fes/Fps (Homo sapiens) (UniProt P07332); settings: at 0.1 µM
# Sequence of Tyrosine-protein kinase Fes/Fps (Homo sapiens) (P07332 whole entry): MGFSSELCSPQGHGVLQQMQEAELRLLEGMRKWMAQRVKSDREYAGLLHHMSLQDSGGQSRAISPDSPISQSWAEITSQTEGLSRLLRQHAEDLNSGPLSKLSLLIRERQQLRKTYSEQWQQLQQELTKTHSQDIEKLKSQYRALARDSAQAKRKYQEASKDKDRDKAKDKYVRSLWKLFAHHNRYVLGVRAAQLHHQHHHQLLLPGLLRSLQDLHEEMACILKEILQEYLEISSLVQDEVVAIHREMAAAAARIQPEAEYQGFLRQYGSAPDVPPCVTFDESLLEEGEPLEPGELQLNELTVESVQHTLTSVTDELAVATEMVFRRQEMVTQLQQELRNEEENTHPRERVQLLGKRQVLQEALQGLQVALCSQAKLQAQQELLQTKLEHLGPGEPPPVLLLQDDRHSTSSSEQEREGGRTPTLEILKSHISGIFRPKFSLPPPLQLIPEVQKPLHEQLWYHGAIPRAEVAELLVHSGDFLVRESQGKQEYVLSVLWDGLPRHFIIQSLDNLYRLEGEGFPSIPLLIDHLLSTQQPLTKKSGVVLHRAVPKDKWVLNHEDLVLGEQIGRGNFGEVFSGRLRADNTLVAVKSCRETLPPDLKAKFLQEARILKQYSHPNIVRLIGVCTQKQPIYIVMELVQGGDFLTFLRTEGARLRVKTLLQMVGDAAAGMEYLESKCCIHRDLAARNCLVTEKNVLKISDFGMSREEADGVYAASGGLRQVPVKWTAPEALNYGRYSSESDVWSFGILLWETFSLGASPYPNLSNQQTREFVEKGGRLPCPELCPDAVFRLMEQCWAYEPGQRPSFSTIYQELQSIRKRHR
# [13] = target: Tyrosine-protein kinase Fes/Fps (Homo sapiens) (UniProt P07332); settings: at 1 µM
# [14] = target: Fibroblast growth factor receptor 1 (Homo sapiens) (UniProt P11362); settings: at 0.1 µM
# [15] = target: Fibroblast growth factor receptor 1 (Homo sapiens) (UniProt P11362); settings: at 1 µM
# [16] = target: Fibroblast growth factor receptor 2 (Homo sapiens) (UniProt P21802); settings: at 0.1 µM
# Sequence of Fibroblast growth factor receptor 2 (Homo sapiens) (P21802 22-821 limits assumed): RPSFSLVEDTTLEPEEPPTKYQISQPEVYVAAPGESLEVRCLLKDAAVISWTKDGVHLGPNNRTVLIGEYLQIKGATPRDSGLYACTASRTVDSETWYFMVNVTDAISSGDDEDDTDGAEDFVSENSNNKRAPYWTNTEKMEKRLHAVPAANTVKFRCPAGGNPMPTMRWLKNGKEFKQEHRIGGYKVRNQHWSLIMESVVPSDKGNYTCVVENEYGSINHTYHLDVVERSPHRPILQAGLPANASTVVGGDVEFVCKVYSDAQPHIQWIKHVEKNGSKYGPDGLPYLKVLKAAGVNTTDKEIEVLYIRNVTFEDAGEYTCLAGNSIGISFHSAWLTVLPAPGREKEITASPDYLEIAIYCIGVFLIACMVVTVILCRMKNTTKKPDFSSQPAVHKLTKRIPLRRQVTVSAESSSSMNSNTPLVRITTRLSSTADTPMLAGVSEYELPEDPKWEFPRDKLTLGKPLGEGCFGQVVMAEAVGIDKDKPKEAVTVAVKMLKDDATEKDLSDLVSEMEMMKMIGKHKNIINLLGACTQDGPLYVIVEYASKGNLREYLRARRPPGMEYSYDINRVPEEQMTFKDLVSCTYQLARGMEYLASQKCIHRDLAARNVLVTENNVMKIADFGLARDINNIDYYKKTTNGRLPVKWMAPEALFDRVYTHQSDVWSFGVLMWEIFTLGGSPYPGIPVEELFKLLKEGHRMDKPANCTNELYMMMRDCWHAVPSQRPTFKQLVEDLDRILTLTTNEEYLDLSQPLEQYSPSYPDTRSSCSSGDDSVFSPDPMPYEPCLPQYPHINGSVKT
# [17] = target: Fibroblast growth factor receptor 2 (Homo sapiens) (UniProt P21802); settings: at 1 µM
# [18] = target: Fibroblast growth factor receptor 3 (Homo sapiens) (UniProt P22607); settings: at 0.1 µM
# Sequence of Fibroblast growth factor receptor 3 (Homo sapiens) (P22607 23-806 limits assumed): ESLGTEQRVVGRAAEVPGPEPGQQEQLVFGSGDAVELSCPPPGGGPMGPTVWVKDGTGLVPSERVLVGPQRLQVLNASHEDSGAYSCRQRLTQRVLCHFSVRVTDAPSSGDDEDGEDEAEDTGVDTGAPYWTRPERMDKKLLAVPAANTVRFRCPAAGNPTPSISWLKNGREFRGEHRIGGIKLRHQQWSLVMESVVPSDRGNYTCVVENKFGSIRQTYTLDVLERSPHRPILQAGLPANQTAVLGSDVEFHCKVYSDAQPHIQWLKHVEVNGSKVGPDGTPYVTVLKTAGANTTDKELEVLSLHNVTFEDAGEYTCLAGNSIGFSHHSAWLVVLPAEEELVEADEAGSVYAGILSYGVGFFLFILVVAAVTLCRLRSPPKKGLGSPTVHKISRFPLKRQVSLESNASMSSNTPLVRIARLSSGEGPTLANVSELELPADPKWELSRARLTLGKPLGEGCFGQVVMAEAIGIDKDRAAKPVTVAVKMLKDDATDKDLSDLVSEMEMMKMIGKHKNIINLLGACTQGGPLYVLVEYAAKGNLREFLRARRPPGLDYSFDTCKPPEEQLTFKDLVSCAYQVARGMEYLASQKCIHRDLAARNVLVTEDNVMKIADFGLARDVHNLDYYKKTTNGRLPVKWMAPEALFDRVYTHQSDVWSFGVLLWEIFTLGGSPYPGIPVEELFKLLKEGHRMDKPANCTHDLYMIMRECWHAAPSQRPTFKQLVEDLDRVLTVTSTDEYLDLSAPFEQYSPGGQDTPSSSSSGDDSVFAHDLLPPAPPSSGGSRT
# [19] = target: Fibroblast growth factor receptor 4 (Homo sapiens) (UniProt P22455); settings: at 0.1 µM;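 further: values are mean percent inhibition of FGFR4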
# [20] = target: Fibroblast growth factor receptor 3 (Homo sapiens) (UniProt P22607); settings: at 1 µM
Structure (SMILES),inhibition [1] [%],inhibition [2] [%],inhibition [3] [%],inhibition [4] [%],inhibition [5] [%],inhibition [6] [%],inhibition [7] [%],inhibition [8] [%],inhibition [9] [%],inhibition [10] [%],inhibition [11] [%],inhibition [12] [%],inhibition [13] [%],inhibition [14] [%],inhibition [15] [%],inhibition [16] [%],inhibition [17] [%],inhibition [18] [%],inhibition [19] [%],inhibition [20] [%]
Fc1ccc(-c2cc(-c3c[nH]nc3-c3ccccn3)ccn2)cc1,10.6,7.2,4.44,3.71,0.96,4.82,6.84,8.5,12.7,4.53,5.23,2.57,3.31,6.18,6.81,5.36,5.13,4.33,-0.17,
Cc1ccc2c(-c3ccnc(Nc4ccccc4)n3)c(-c3ccc(F)cc3)nn2n1,70.6,6.49,11.4,12.9,56.9,3.68,32.3,67.3,88.7,0.47,8.06,2.61,5.64,9.59,10.9,7.81,13,6.27,1.19,8.54
CS(=O)(=O)CCNCc1coc(-c2ccc3ncnc(Nc4ccc(OCc5ccccc5)cc4)c3c2)c1,7.45,3.83,4.34,2.88,4.04,6.1,59,55.3,94.1,-0.6,1.36,2.79,3.78,3.21,2.53,3.27,4.29,5.11,4.22,3.99
Cc1cccc(Nc2ncc(-c3ccccc3)o2)c1,2.78,1.56,2.29,2.8,3.6,2.48,2.62,3.46,8.57,3.24,7.96,1.97,3.44,5.23,3.22,6.15,6.52,6.68,2.94,4.17
CS(=O)(=O)CCNCc1ccc(-c2ccc3ncnc(Nc4ccc(OCc5ccccc5)c(C(F)(F)F)c4)c3c2)o1,5.29,2.9,3.77,3.21,3.55,-0.56,10.4,9.71,33.4,4.03,1.94,3.29,3.27,1.07,5.49,3.74,6.37,4.77,2.52,5.71
Fc1ccc(-c2nn3ccccc3c2-c2ccncc2)cc1,17.7,4.48,8.05,1.73,4.73,1.52,2.31,10.8,27.2,1.5,0.75,0.57,0.96,3.29,0.56,-0.01,6.38,5.68,0.84,2.66
N#Cc1c(NC(=O)CN2CCOCC2)sc2c1CCCC2,12.9,4.21,4.07,2.41,0.41,2.23,4.83,7,5.12,8.53,9.05,3.37,6.23,4.57,3.5,3.03,7.88,3.63,-0.36,6.45
